These results are taken from PubChem BioAssay (NCI).

Molecules are shown by their SMILES. Compounds without any hit were thinned out: in the full panel of roughly 83,000, 20% have a hit.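 Compound tested at a single concentration for 48 hours in 96-well plates; a percent growth value below 10 was scored as active.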 A number with no mark means an inactive call. Active and inactive are the calls of the source.

Among the test systems are SK-MEL-2 melanoma; EKVX NSCLC; SN12C renal; UO-31 renal; TK-10 renal; ACHN renal; A498 renal; CCRF-CEM leukemia; MOLT-4 leukemia; SR leukemia; RPMI-8226 leukemia; OVCAR-8 ovarian; OVCAR-5 ovarian; OVCAR-4 ovarian; SK-OV-3 ovarian; IGROV1 ovarian; OVCAR-3 ovarian; HS 578T breast; NCI/ADR-RES ovarian; CAKI-1 renal.
Holding throughout (assay): NCI-60 one-dose screen, 48 h (100 = growth as untreated, 0 = no growth, -100 = all killed)
What all share (conditions): 10 µM unless noted

With `COc1ccc(NC(=O)c2ccc(/C=C/C(=O)c3ncc[nH]3)cc2)cc1`, the growth is 97.6% in the test on SK-MEL-2 melanoma; 79.8% with EKVX NSCLC; 70.8% with SN12C renal; 48.4% with UO-31 renal; 88.8% with TK-10 renal; 86.3% in the test on ACHN renal. Further, the growth in the test with A498 renal was 86.8%; in the test with CCRF-CEM leukemia it was 29.1%; with MOLT-4 leukemia it was 62.4%; in the test on SR leukemia it was 13.4%; in the test with RPMI-8226 leukemia it was 16.7%; in the test with OVCAR-8 ovarian, 64.7%. Besides, the growth with OVCAR-5 ovarian is 107%; with OVCAR-4 ovarian, 82.5%; in the test on SK-OV-3 ovarian, 96.9%; in the test with IGROV1 ovarian, 78%; in the test on OVCAR-3 ovarian, 31.1%; in the test on HS 578T breast it was 94.7%. Further, the growth in the test with NCI/ADR-RES ovarian was 77.4%.

In the case of `CC(C)c1c(C(=O)c2ccccc2)c(-c2ccccc2)c(-c2ccc(F)cc2)n1CC[C@@H](O)C[C@@H](O)CC(=O)O`, the growth with SK-MEL-2 melanoma was 36.2%; with EKVX NSCLC, 68.2%; with SN12C renal it was 31.9%; in the test on UO-31 renal it was 72%; with TK-10 renal it was 116%; in the test on ACHN renal, 25.3%. Further, the growth in the test on CAKI-1 renal is 21.6%; in the test on CCRF-CEM leukemia it was 81.4%; with MOLT-4 leukemia, 87.6%; in the test on RPMI-8226 leukemia it was 67.1%; with OVCAR-8 ovarian, 49.6%; in the test on OVCAR-5 ovarian, 88.2%. The growth with OVCAR-4 ovarian was 87.5%; in the test on SK-OV-3 ovarian, 84.5%; in the test with IGROV1 ovarian, 39.5%; in the test with OVCAR-3 ovarian, 83.9%; in the test with HS 578T breast, 17.1%; in the test on NCI/ADR-RES ovarian it was 48.9%.

On to `CCc1nc(N)nc(N)c1C#CC(C)c1cc(-c2ccnc(C)c2)c2oc(C)nc2c1` (stereo not drawn), for which the growth with SK-MEL-2 melanoma is 30.1%; in the test with EKVX NSCLC, 19.2%; in the test with SN12C renal, 6.91% (active); in the test with UO-31 renal, 9.81% (active); in the test with TK-10 renal, 25.2%; in the test with ACHN renal, 9.82% (active). Moreover, the growth in the test on A498 renal is 10.8%; in the test with CCRF-CEM leukemia, 0.474% (active); in the test on MOLT-4 leukemia it was 1.69% (active); with SR leukemia it was 3.38% (active); in the test on RPMI-8226 leukemia it was 2.39% (active); in the test on OVCAR-8 ovarian, 18.6%. In addition, the growth with OVCAR-5 ovarian is 36.8%; in the test with OVCAR-4 ovarian, 51%; with SK-OV-3 ovarian it was 16.8%; with IGROV1 ovarian, 2.77% (active); in the test with OVCAR-3 ovarian, 17%; with HS 578T breast, 26.4%. For the same compound, the growth with NCI/ADR-RES ovarian was 11.5%.

Turning to `CCNc1ncnc2c1cnn2C1CCCO1` (stereo not drawn), the growth was 116% with SK-MEL-2 melanoma; 115% in the test on EKVX NSCLC; 103% with SN12C renal; 86% in the test on UO-31 renal; 116% with TK-10 renal; 104% in the test on ACHN renal. The growth in the test with CAKI-1 renal is 101%; with CCRF-CEM leukemia, 87.6%; in the test with MOLT-4 leukemia, 92.3%; with SR leukemia it was 94.3%; in the test on RPMI-8226 leukemia, 98.5%; with OVCAR-8 ovarian, 115%. Also, the growth is 102% in the test on OVCAR-5 ovarian; 108% in the test with OVCAR-4 ovarian; 104% in the test with SK-OV-3 ovarian; 111% with OVCAR-3 ovarian; 113% in the test with HS 578T breast; 100% with NCI/ADR-RES ovarian.

Regarding `Clc1ccc2c(NCCNc3nc(N4CCOCC4)nc4ccccc34)ccnc2c1`, the growth with SK-MEL-2 melanoma was -42.9% (active); in the test with EKVX NSCLC, 31.1%; with SN12C renal, 0.0194% (active); in the test with UO-31 renal, -89% (active); with TK-10 renal it was -88.6% (active); in the test with ACHN renal, -44.2% (active). The growth is -12.8% (active) in the test on A498 renal; -8.56% (active) in the test with CCRF-CEM leukemia; 11.7% in the test on MOLT-4 leukemia; -23.5% (active) in the test on SR leukemia; -37% (active) with RPMI-8226 leukemia; -25.8% (active) in the test with OVCAR-8 ovarian. The growth was 51.8% in the test on OVCAR-5 ovarian; 3.78% (active) in the test on OVCAR-4 ovarian; -37.8% (active) with SK-OV-3 ovarian; 48.8% in the test on IGROV1 ovarian; -75% (active) in the test on OVCAR-3 ovarian; -13.9% (active) in the test on HS 578T breast. For the same compound, the growth in the test with NCI/ADR-RES ovarian is 47.9%.

In the case of `CC1=C[C@H]2c3c(c(O)c(O)c4oc(-c5ccccc5)cc(=O)c34)[C@H](c3cc(O)c(O)c4oc(-c5ccccc5)cc(=O)c34)[C@H]2C(C)(C)C1`, the growth is -3.08% (active) in the test on SK-MEL-2 melanoma; 14.5% with EKVX NSCLC; 1.79% (active) in the test on SN12C renal; -50.2% (active) in the test on UO-31 renal; 28.4% in the test on TK-10 renal; 2.25% (active) in the test on ACHN renal. Also, the growth with CAKI-1 renal is -27% (active); with CCRF-CEM leukemia, 4.65% (active); in the test with MOLT-4 leukemia, 5.24% (active); in the test on SR leukemia, 0.0772% (active); in the test with RPMI-8226 leukemia it was 7.2% (active); in the test with OVCAR-8 ovarian it was 8.73% (active). Moreover, the growth in the test with OVCAR-5 ovarian is 20%; in the test on SK-OV-3 ovarian it was -3.99% (active); in the test with IGROV1 ovarian, -31.1% (active); with OVCAR-3 ovarian, 7.79% (active); with HS 578T breast, 5.98% (active); with NCI/ADR-RES ovarian, 17.5%.

`Cc1cc(N2CCOCC2)nc(N[C@@H]2CCC[C@H](Nc3ccnc4cc(Cl)ccc34)C2)n1`: the growth in the test on SK-MEL-2 melanoma was -71.5% (active); in the test on EKVX NSCLC it was 49.9%; in the test on SN12C renal it was 22.7%; in the test on UO-31 renal, -84.5% (active); with TK-10 renal, -68.7% (active); in the test with ACHN renal, -61.7% (active). In addition, the growth in the test on A498 renal is 35.1%; with CCRF-CEM leukemia, -10.4% (active); in the test with MOLT-4 leukemia it was 2.9% (active); in the test on SR leukemia, -36.9% (active); in the test on RPMI-8226 leukemia, -45.6% (active); in the test on OVCAR-8 ovarian, 5.36% (active). Besides, the growth was 49.4% in the test with OVCAR-5 ovarian; 35.5% in the test with OVCAR-4 ovarian; 64.4% in the test on SK-OV-3 ovarian; 26.4% in the test on IGROV1 ovarian; 22.6% in the test on OVCAR-3 ovarian; -11.1% (active) in the test on HS 578T breast. In addition, the growth in the test with NCI/ADR-RES ovarian was 18.2%.

Turning to `COc1cccc(/C=C2\Oc3cc(OCCN4CCCC4)ccc3C2=O)c1`, the growth is 102% in the test on SK-MEL-2 melanoma; 89.3% in the test with EKVX NSCLC; 97.3% with SN12C renal; 80.8% in the test on UO-31 renal; 89.3% in the test with TK-10 renal; 104% in the test on ACHN renal. The growth in the test with CAKI-1 renal was 98.5%; in the test on CCRF-CEM leukemia it was 71.6%; with MOLT-4 leukemia, 88.9%; in the test with SR leukemia it was 22.2%; in the test with RPMI-8226 leukemia it was 91.7%; with OVCAR-8 ovarian it was 98.4%. Also, the growth was 111% in the test on OVCAR-4 ovarian; 108% with SK-OV-3 ovarian; 98.6% in the test on IGROV1 ovarian; 97% in the test with OVCAR-3 ovarian; 91.8% with HS 578T breast; 93.8% in the test on NCI/ADR-RES ovarian.
